The source of these data is PubChem BioAssay (NCATS).

The target in assay [1] is Cytochrome P450 1A2 (Homo sapiens) (UniProt P05177). Kind of assay: p450-cyp1a2 (AID 410; calls by dose curve; also: potency is read from the fitted curve at half-maximal effect). The method in brief: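 20nM CYP1A2 with 100uM Luciferin-ME (at Km) in 100mM KPO4; compound preincubated 10 min, NADPH regeneration added, 60 min at room temperature. Luciferin quantified by luminescence after detection reagent; normalized to 57 uM furafylline.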
For assay [2], the target named is Mitogen-activated protein kinase 10 (Mus musculus) (UniProt Q61831). Kind of assay: JNK3 AlphaScreen Assay (AID 530; active = well fitted curve in either direction with a large enough effect, not every such curve was filed as active;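 also: kinase came from lysate of stimulated human HepG2 cells; signal reports phosphorylation of biotinylated GST-cJun 1-79 at Ser73 with 10 µM ATP; series mostly up to about 57 µM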). The method in brief: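 Inhibitors reduce antibody binding to phosphorylated biotin-cJun, lowering AlphaScreen luminescence. Lysates from HepG2 cells pre-activated by IL-1beta plus TNF-alpha supplied JNK3; compounds were titrated.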
The target of assay [3] is Cytochrome P450 2C9 (Homo sapiens) (UniProt P11712). Description: qHTS Assay for Inhibitors and Substrates of Cytochrome P450 2C9 (AID 883). Also: potency is read from the fitted curve at half-maximal effect; nearly all actives have a fitted effect of over 60% in size. Put shortly:
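CYP2C9 deoxyluciferin hydroxylation, 37C, 60 min with NADPH regeneration; 10nM enzyme, 100uM Luciferin-H (KM). Glo detection reagent stopped reaction; luminescence normalized to sulphaphenazole (57uM) full inhibition.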
On the technique in general: Quantitative high-throughput screening tests each substance at several concentrations.

Assay [4] addresses Cytochrome P450 3A4 (Homo sapiens) (UniProt P08684). Kind of assay: qHTS Assay for Inhibitors and Substrates of Cytochrome P450 3A4 (AID 884). Also: potency is read from the fitted curve at half-maximal effect; nearly all actives have a fitted effect of over 50% in size. The method in brief: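 20 nM human CYP3A4 with 25 uM Luciferin-PPXE (at KM) in 200 mM KPO4, preincubated 10 min with compound; NADPH regeneration started a 60 min RT reaction. Luciferin detected by luminescence, normalized to 57 uM ketoconazole as full inhibition.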

Assay [5] shares this target. Kind of assay: qHTS Assay for Activators of Cytochrome P450 3A4 (AID 885). Also: nearly all actives have a fitted effect of over 65% in size. Put shortly:
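Human CYP3A4 (20 nM) with Luciferin-PPXE at 25 uM (its KM) in 200 mM KPO4; 10 min compound preincubation, then NADPH regeneration and 60 min reaction at RT. Luciferin read by luminescence; normalized to 57 uM ketoconazole full inhibition.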

The target of assay [6] is 3',5'-cyclic-AMP phosphodiesterase 4B (Homo sapiens) (UniProt Q07343). Description: qHTS Assay for Inhibitors of PDE-IV (AID 607; active = well fitted activation curve with a large enough effect in the main read-out, with a control signal flat, not every such curve was filed as active). Put shortly: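 HEK293 ACTOne cells with CNG channel (1000/well), endogenous PDE4; membrane potential dye, compounds up to 22.9 uM final. Fluorescence Ex 535/Em 590; RO 20-1724 (100 uM final) as reference.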
Assay [7] concerns the target Cytochrome P450 2D6 (Homo sapiens) (UniProt P10635). Kind of assay: qHTS Assay for Inhibitors and Substrates of Cytochrome P450 2D6 (AID 891). Also: nearly all actives have a fitted effect of over 60% in size. Also: potency is read from the fitted curve at half-maximal effect. The method in brief:
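Human CYP2D6 (5 nM) with 30 uM Luciferin-ME EGE (at Km) in 100 mM KPO4, compound preincubated 10 min, then NADPH regeneration system for 60 min at room temperature. Luciferin read by luminescence; normalized to 1.43 uM quinidine.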

In assay [8] the target is Cytochrome P450 2C19 (Homo sapiens) (UniProt P33261). Description: qHTS Assay for Inhibitors and Substrates of Cytochrome P450 2C19 (AID 899). Also: nearly all actives have a fitted effect of over 60% in size. Also: potency is read from the fitted curve at half-maximal effect. The method in brief: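 In 50mM KPO4, the reaction held 5nM enzyme and KM-level (10uM) Luciferin-H EGE; it ran 60 min at 37C after NADPH regeneration and a 10 min compound preincubation. Luminescence values were scaled to 57uM ketoconazole as complete inhibition.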

Records with an inconclusive call do not appear. Activity calls are given as the source filed them. Unless noted, calls follow the shape of the dose curve; as a rule, active = well fitted curve in the direction sought with a large enough effect; inconclusive = small, poorly fitted or top-dose-only effect, or another doubt; inactive = no such curve, though single readings can be large; an effect the other way counts as inactive or inconclusive.

Cytochrome P450 2C19 (Homo sapiens), sequence (P33261 whole entry, looked up): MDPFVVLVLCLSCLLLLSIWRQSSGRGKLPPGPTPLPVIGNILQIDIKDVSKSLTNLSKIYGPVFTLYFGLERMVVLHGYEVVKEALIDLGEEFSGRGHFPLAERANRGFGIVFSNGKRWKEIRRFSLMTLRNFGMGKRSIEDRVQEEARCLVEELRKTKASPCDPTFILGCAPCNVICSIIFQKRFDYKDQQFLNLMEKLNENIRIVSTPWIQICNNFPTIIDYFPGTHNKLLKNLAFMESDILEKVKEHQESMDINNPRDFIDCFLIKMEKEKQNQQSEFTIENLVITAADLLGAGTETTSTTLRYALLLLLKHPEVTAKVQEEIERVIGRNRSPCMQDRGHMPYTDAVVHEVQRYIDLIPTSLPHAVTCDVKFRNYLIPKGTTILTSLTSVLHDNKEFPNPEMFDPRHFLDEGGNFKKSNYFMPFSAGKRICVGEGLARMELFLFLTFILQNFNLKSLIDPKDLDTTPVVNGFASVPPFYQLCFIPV
Cytochrome P450 1A2 (Homo sapiens), sequence (P05177 whole entry, looked up): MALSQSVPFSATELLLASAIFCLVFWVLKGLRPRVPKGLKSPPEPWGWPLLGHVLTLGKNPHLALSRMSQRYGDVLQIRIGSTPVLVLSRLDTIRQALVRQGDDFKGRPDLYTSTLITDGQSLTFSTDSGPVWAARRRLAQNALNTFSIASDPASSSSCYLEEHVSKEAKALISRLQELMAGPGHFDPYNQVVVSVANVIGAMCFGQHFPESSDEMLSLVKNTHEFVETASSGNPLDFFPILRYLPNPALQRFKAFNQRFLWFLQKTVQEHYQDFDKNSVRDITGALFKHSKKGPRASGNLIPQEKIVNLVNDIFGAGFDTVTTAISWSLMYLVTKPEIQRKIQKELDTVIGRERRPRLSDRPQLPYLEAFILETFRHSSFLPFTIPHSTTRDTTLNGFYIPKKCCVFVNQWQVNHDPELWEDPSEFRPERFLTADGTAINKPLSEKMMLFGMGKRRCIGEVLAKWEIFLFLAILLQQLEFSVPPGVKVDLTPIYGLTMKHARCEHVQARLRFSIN
Cytochrome P450 2D6 (Homo sapiens), sequence (P10635 whole entry, looked up): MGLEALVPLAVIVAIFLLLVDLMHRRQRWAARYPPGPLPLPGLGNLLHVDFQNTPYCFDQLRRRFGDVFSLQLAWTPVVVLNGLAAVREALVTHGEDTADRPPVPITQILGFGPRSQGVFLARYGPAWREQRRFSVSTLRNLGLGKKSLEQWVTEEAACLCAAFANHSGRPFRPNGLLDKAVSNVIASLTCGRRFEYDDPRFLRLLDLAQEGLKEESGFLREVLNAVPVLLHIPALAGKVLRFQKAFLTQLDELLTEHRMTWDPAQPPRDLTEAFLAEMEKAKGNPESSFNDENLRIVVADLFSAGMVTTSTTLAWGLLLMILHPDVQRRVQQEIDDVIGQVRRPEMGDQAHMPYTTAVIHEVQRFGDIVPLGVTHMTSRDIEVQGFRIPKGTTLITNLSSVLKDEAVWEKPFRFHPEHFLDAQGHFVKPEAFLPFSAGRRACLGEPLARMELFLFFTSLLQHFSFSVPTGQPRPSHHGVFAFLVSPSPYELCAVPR
Cytochrome P450 3A4 (Homo sapiens), sequence (P08684 whole entry, looked up): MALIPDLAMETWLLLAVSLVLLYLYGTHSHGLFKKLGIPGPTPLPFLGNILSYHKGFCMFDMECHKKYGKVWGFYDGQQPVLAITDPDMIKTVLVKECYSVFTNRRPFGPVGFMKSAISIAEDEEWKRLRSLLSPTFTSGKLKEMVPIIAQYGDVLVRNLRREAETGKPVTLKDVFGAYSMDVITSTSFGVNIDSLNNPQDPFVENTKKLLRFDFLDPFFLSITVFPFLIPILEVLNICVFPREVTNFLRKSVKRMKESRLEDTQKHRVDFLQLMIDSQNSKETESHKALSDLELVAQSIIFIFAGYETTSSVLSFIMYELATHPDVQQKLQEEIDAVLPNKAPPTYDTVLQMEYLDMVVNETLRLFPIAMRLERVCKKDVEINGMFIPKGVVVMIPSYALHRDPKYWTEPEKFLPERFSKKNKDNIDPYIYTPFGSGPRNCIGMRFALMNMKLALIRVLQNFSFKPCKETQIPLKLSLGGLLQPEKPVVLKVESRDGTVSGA
Cytochrome P450 2C9 (Homo sapiens), sequence (P11712 whole entry, looked up): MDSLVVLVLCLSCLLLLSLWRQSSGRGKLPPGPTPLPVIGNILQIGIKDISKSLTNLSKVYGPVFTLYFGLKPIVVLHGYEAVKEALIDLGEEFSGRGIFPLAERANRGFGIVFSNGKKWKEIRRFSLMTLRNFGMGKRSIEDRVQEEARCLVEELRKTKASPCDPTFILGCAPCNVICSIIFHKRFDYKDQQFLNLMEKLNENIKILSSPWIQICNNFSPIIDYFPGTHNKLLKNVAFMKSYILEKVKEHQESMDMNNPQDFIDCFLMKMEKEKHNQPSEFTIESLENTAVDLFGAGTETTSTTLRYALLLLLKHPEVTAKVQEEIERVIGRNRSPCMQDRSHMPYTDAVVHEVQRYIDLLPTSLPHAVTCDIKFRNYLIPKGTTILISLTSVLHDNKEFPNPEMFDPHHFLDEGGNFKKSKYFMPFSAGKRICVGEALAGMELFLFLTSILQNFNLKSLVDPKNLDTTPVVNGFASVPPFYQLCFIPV
3',5'-cyclic-AMP phosphodiesterase 4B (Homo sapiens), sequence (Q07343 whole entry, looked up): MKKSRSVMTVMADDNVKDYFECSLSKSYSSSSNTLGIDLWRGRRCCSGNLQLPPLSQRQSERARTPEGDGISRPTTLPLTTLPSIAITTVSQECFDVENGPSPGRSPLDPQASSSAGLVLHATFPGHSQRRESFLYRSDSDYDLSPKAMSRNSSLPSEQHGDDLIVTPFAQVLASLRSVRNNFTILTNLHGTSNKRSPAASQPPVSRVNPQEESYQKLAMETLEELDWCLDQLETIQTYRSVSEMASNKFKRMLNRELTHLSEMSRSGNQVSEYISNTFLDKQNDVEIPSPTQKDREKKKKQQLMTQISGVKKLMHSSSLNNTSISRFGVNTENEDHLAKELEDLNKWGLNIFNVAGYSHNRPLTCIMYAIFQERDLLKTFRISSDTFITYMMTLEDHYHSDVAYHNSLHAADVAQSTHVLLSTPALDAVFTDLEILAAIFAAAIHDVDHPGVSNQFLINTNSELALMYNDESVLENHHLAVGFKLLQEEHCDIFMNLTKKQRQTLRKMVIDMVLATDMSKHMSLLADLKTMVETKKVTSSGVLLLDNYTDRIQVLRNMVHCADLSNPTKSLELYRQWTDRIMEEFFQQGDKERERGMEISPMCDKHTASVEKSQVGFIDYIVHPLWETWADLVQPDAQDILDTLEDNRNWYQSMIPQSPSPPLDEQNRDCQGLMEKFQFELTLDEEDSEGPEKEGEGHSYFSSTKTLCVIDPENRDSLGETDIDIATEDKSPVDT

With `COC(=O)[C@@]1(Cc2ccc(F)cc2)[C@H]2c3cc(C(=O)N4CCCC4)n(CCc4ccc(OC)c(Br)c4)c3C[C@H]2CN1C(=O)c1ccccc1`, the Potency in assay [1] is 15800 nM (active); in assay [3] it was 3160 nM (active); in assay [4] it was 2510 nM (active). In addition, the Potency entry in assay [2] and in assay [5] was “inactive” each time.

As to `C[C@@H](C(=O)Nc1ccc2ccccc2c1)[C@H]1C[C@]1(C)[C@H](NS(=O)(=O)c1ccc(-c2ccccc2)cc1)c1ccccc1`, the Potency in assay [1] is 15800 nM (active); in assay [7] it was 2000 nM (active). Further, the Potency result in assay [2], in assay [6] and in assay [5] was “inactive” each time.

For `C[C@@H](C(=O)O)[C@H]1C[C@]1(C)[C@H](NC(=O)OCc1ccccc1)c1ccccc1`, the Potency entry in assay [1], in assay [2], in assay [6] and in assay [5] was “inactive” each time. For the same compound, the Potency in assay [8] is 7940 nM (active).

For the compound `CC[C@@H]1OC(=O)[C@@H](C)[C@H](O[C@@H]2C[C@@](C)(OC)[C@@H](O)[C@H](C)O2)[C@H](C)[C@H](O[C@@H]2O[C@@H](C)C[C@@H](N(C)C)[C@H]2O)[C@@](C)(O)C[C@H](C)C(=O)[C@@H](C)[C@H](O)[C@@]1(C)O`, the Potency result in assay [1], in assay [2], in assay [6] and in assay [7] was “inactive” throughout.

As to `CC[C@H]1C(=O)OC[C@@H]1Cc1cncn1C`, the Potency entry in assay [1], in assay [2], in assay [6], in assay [7] and in assay [8] was “inactive” throughout.

In the case of `COC(=O)[C@@]1(Cc2ccccc2)[C@H]2c3cc(C(=O)N4CCCC4)n(Cc4ccc(OC)c(OC)c4)c3C[C@H]2CN1C(=O)c1ccccc1`, the Potency result in assay [1], in assay [2] and in assay [5] was “inactive” each time. The Potency in assay [3] and in assay [4] was 1260 nM (active) throughout.

`COC(=O)C1(Cc2ccccc2)C=C2C(=C(C)C(=O)C2C)CN1` (centres undefined): the Potency in assay [1] was 10000 nM (active). Moreover, the Potency entry in assay [2], in assay [6] and in assay [5] was “inactive” throughout.

Take `CCc1c2c(nc3cccc(C(C)C)c13)-c1cccc(=O)n1C2`: the Potency in assay [1] was 501 nM (active). The Potency result in assay [2], in assay [6] and in assay [5] was “inactive” throughout.

Consider `CCCC1(C(=O)OC)C=C2C(=C(C(C)C)C(=O)C2C)CN1` (centres undefined), for which the Potency entry in assay [1], in assay [2], in assay [6] and in assay [5] was “inactive” each time.

Take `COC(=O)[C@@]1(Cc2ccccc2)[C@H]2c3cc(C(=O)N4CCCC4)n(Cc4ccc(O)c(OC)c4)c3C[C@H]2CN1C(=O)c1ccccc1`: the Potency in assay [1] was 25100 nM (active); in assay [3] it was 2510 nM (active); in assay [4] it was 2000 nM (active); in assay [8], 501 nM (active). The Potency result in assay [2] and in assay [5] was “inactive” throughout.

Turning to `CC[C@H]1C2=C3C(CC[C@H]4C(OCc5ccc(F)cc5C(F)(F)F)OC[C@](C)([C@@H]34)N(C(=O)OC(C)(C)C)C2)C2COC(=O)OCC21` (some centres undefined), the Potency result in assay [1], in assay [2], in assay [6] and in assay [5] was “inactive” each time.

As for `c1ccc2c(c1)Cc1cc3ccccc3nc1-2`, the Potency was 100 nM (active) in assay [1]; 10000 nM (active) in assay [3]; 20000 nM (active) in assay [4]; 12600 nM (active) in assay [7]; 5010 nM (active) in assay [8]. Further, the Potency entry in assay [2] and in assay [5] was “inactive” throughout.

Consider `CCCC/C=C/C(NC(=O)C(C)(C)C)c1ccccc1` (centres undefined), for which the Potency in assay [1] was 20000 nM (active). Further, the Potency result in assay [2], in assay [6] and in assay [5] was “inactive” each time.

On to `C[C@@H](C(=O)NCc1ccccn1)[C@@H]1C[C@@]1(C)[C@@H](NC(=O)OCc1ccccc1)c1ccccc1`, for which the Potency in assay [1] is 20000 nM (active); in assay [8], 2510 nM (active). Further, the Potency entry in assay [2], in assay [6] and in assay [5] was “inactive” throughout.

Turning to `c1ccc2c(c1)Cc1cc3cc4c(cc3nc1-2)OCO4`, the Potency in assay [1] was 501 nM (active); in assay [3], 3980 nM (active); in assay [4], 1000 nM (active); in assay [7], 1260 nM (active); in assay [8], 1260 nM (active). Further, the Potency result in assay [2] and in assay [5] was “inactive” in each case.

In the case of `CCC[C@@H]1C[C@@]1(CCC)C(NS(=O)(=O)c1cccc2cccnc12)c1ccc(Cl)cc1` (some centres undefined), the Potency entry in assay [1], in assay [2] and in assay [5] was “inactive” in each case. Besides, the Potency in assay [3] is 7940 nM (active); in assay [4], 794 nM (active); in assay [8] it was 3160 nM (active).

With `CC(C)c1cccc2nc3c(c([Si](C)(C)C)c12)Cn1c-3cccc1=O`, the Potency in assay [1] is 15800 nM (active). The Potency result in assay [2], in assay [6] and in assay [5] was “inactive” throughout.

Regarding `COC(=O)C1(CC(C)C)C=C2C(=C(C(C)C)C(=O)C2C)CN1` (centres undefined), the Potency in assay [1] was 15800 nM (active). Besides, the Potency result in assay [2], in assay [6] and in assay [5] was “inactive” throughout.

For `C[C@@H](C(=O)Nc1ccc2ccccc2c1)[C@@H]1C[C@@]1(C)[C@@H](NC(=O)c1cnccn1)c1ccccc1`, the Potency in assay [1] is 12600 nM (active); in assay [3] it was 63.1 nM (active). The Potency entry in assay [2] and in assay [5] was “inactive” throughout.

As for `CCCC[C@@H]1C[C@H]1C(NC(=O)c1cccs1)c1ccc(C(F)(F)F)cc1` (some centres undefined), the Potency in assay [1] is 2000 nM (active); in assay [3], 1580 nM (active); in assay [4] it was 3160 nM (active). Moreover, the Potency entry in assay [2], in assay [5] and in assay [8] was “inactive” each time.

With `CCC/C=C(\CCC)C(NS(=O)(=O)c1ccc(C(F)(F)F)cc1)c1ccc(-c2ccccc2)cc1` (centres undefined), the Potency result in assay [1], in assay [2], in assay [6] and in assay [5] was “inactive” throughout.

Turning to `CC(C)=C1C(=O)C(c2ccccc2)=C2CN3C(=O)N(CCc4ccccc4)C(=O)[C@]3(Cc3ccccc3)[C@H]21`, the Potency result in assay [1], in assay [2], in assay [6] and in assay [5] was “inactive” each time.

Turning to `CCC/C=C(\CCC)C(NC(=O)c1ccc(C(=O)OC)cc1)c1ccc(C(=O)OC)cc1` (centres undefined), the Potency entry in assay [1], in assay [2] and in assay [5] was “inactive” throughout. For the same compound, the Potency in assay [3] is 2000 nM (active).

As to `CCCC[C@@H]1C[C@H]1C(NC(=O)c1ccccc1)c1ccccc1` (some centres undefined), the Potency in assay [1] is 2510 nM (active); in assay [3], 7940 nM (active). The Potency result in assay [2] and in assay [5] was “inactive” each time.
